Laboratory results from PubChem BioAssay (Tox21).
Unmarked numbers belong to inactive results. Entries that show only a call come without a potency. Active and inactive are the calls of the source. Calls follow the shape of the full dose curve.

The compounds below were run against Acetylcholinesterase (Homo sapiens) (UniProt P22303) (assay: Acetylcholinesterase (AChE) small molecule antagonists: enzyme-based qHTS assay with human liver microsomes (AID 1347399; also: nearly all actives have a fitted effect of over 60% in size)). Settings: Potency: qHTS inhibition; outcome: qHTS inhibition; series mostly up to 115 µM.
Acetylcholinesterase (Homo sapiens), sequence (P22303 whole entry, looked up): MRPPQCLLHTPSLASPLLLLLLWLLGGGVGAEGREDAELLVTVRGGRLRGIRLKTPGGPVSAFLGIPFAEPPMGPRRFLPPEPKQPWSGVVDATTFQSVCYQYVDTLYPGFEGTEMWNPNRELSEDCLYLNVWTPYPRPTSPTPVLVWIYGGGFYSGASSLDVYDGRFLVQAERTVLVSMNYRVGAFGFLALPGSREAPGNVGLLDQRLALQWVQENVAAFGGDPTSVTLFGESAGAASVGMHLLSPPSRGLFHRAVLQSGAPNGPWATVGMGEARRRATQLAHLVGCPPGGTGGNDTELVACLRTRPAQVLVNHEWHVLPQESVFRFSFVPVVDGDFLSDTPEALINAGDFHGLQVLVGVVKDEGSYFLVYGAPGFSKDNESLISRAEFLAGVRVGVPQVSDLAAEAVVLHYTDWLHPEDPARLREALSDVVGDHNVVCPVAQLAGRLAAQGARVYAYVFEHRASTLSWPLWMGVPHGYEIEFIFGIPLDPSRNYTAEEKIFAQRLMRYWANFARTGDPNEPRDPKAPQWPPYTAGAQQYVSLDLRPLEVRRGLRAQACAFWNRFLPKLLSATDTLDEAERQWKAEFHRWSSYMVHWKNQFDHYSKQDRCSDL
Description: National Center for Advancing Translational Sciences [NCATS]
Division of Preclinical Innovation [DPI]
U.S. Environmental Protection Agency [EPA]
National Institutes of Environmental Health Sciences [NIEHS]
National Toxicology Program [NTP]
U.S. Food and Drug Administration [FDA]
Acetylcholinesterase (AChE) is the primary cholinesterase in the body that hydrolyzes a key neurotransmitter, acetylcholine. Inhibition of AChE activity can lead to neurotoxicity. The known inhibitors include organophosphorous pesticides (OP), chemical warfare agents, drugs, and various phytochemicals. Some compounds like OP compounds may need metabolic activation to be active AChE inhibitors. The cytochrome P450 (CYP) superfamily in the human microsomes is responsible for the metabolism of various endogenous and exogenous compounds.
An enzyme-based assay with the recombinant human AChE, human liver microsomes and Amplite Colormetric acetylcholinesterase assay kit (AAT Bioquest, Sunnyvale, CA) was used to evaluate compounds in the Tox21 10K library that need metabolic activation for AChE inhibition. The assay uses 5, 5-dithiobis-(2-nitrobenzoic acid) (DTNB) to quantify the thiocholine produced from the hydrolysis of acetylthiocholine by AChE.
Tox21 Assay Protocol Summary:
For the enzyme-based AChE assay with microsomes addition, a mixture of human AChE (50 mU/mL) and human liver microsomes (0.25 mg/mL, final concentration) in 3 uL/well was dispensed into black, clear-bottom 1536-well plates using a Multidrop Combi dispenser (Thermo Scientific, MA). Then, 23 nL of compound or DMSO (vehicle control) was transferred into the assay plates by a Pintool Station (Wako Automation, CA). Following compound addition, 1 uL of NADPH (0.25 mg/mL, final concentration) was transferred to the assay plate by a Flying Reagent Dispenser (Beckman Coulter, CA). The plates were incubated for 30 min at 37 C and 5% CO2, followed by the addition of 4 uL of colorimetric detection cocktail solution (DTNB, acetylthiocholine) into each well using a Flying Reagent Dispenser (Beckman Coulter, CA) and then 10 min incubation at room temperature.
Potency is read from the fitted curve at half-maximal effect.

Row | SMILES | Potency | activity change, negative = inhibition
1 | CC(=O)OCC(=O)[C@@]12N=C(C)O[C@@H]1C[C@H]1[C@@H]3CCC4=CC(=O)C=C[C@]4(C)[C@H]3[C@@H](O)C[C@@]12C | inactive | –
2 | Cn1c(=O)c2c(ncn2CCO)n(C)c1=O | inactive | –
3 | COC(=O)c1cccc(C(=O)OC)c1 | inactive | –
4 | CSc1cnccn1 | inactive | –
5 | CCC[C@H](N[C@@H](C)C(=O)N1[C@H](C(=O)O)C[C@@H]2CCCC[C@@H]21)C(=O)OCC | inactive | –
6 | CC(C)(C)Cl | inactive | –
7 | Cc1cc(C2CCCCC2)n(O)c(=O)c1 | inactive | –
8 | c1cnccn1 | inactive | –
9 | Nc1ccn([C@@H]2O[C@H](CO)[C@@H](O)C2O)c(=O)n1 (stereo not given in full) | inactive | –
10 | C[C@]12CC[C@@H]3c4ccc(O)cc4C[C@@H](CCCCCCCCCS(=O)CCCC(F)(F)C(F)(F)F)[C@H]3[C@@H]1CC[C@@H]2O (stereo not given in full) | inactive | –
11 | CCCC(=O)OCOC(=O)C1=C(C)NC(C)=C(C(=O)OC)C1c1cccc(Cl)c1Cl (stereo not given) | inactive | –
12 | Nc1ccc(S(=O)(=O)O)cc1 | inactive | –
13 | Cn1cccc1 | inactive | –
14 | O=C(Cl)c1ccc(F)c(Cl)c1 | inactive | –
15 | CC(=O)Nc1ccc2c(c1)Cc1cc(NC(C)=O)ccc1-2 | inactive | –
16 | NCCOCCO | inactive | –
17 | C=C(C)C(=O)O | inactive | –
18 | CCOc1ccccc1C(N)=O | inactive | –
19 | CCCCCCCCCCCC(=O)OC[C@@H](O)[C@H]1OC[C@H](OCCO)[C@H]1OCCO | inactive | –
20 | CC(=O)C(=O)O | inactive | –

Row | SMILES | Potency | activity change, negative = inhibition
21 | Cc1c(-c2cccnc2)c2ccccc2n1CCCCC(=O)O | inactive | –
22 | CC(NN)c1ccccc1 (stereo not given) | – | 1.27% [at 23.6 µM]
23 | CC(C(=O)O)c1ccc2c(c1)CC(=O)c1ccccc1S2 (stereo not given) | inactive | –
24 | CCCOC(=O)CC | inactive | –
25 | COc1cc(C)cc(O)c1 | inactive | –
26 | c1cnc(N2CCN(Cc3ccc4c(c3)OCO4)CC2)nc1 | inactive | –
27 | Cc1cc2nc3ccc(=[N+](C)C)cc-3sc2cc1N | 24.5 µM (active) | –
28 | Cn1c(=O)c2[nH]cnc2n(C)c1=O | inactive | –
29 | Cn1ccc2cc3c(cc21)CCN3C(=O)Nc1cccnc1 | – | 2.86% [at 23.6 µM]
30 | O=C(O)c1cc(C(=O)O)cc(S(=O)(=O)O)c1 | inactive | –
31 | Cc1ccc2c(n1)Oc1ccc(C(C)C(=O)OCC(=O)N(C)C)cc1C2 (stereo not given) | inactive | –
32 | O=S(c1cc(Cl)cc(Cl)c1O)c1cc(Cl)cc(Cl)c1O | inactive | –
33 | COP(=O)(OC)OC(c1ccc(Cl)cc1)P(=O)(OC)OC (stereo not given) | inactive | –
34 | CN=C(N)NC(=O)Nc1c(C)cccc1C | inactive | –
35 | Cc1occc1SSc1ccoc1C | inactive | –
36 | CCCn1cnc2c1c(=O)n(CCCCC(C)=O)c(=O)n2C | inactive | –
37 | C=CCCCCCCCCO | inactive | –
38 | CCOC(=O)[C@H](CCc1ccccc1)N[C@@H](C)C(=O)N1Cc2ccccc2C[C@H]1C(=O)O | inactive | –
39 | Oc1ccccc1-c1nnco1 | inactive | –
40 | CCCCCCCCCCCCCCCO | inactive | –
